According to PubChem BioAssay AID1347426 (Functional Genomics Laboratory (NCATS/FGL), 2020):
About 1,400 (4.5%) of roughly 31,000 sequences were called active. This is one part of a sample in which actives are shown more often than they occur.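 The calls were made as follows: active = median seed-adjusted z-score above 1 or below -1; inactive = the rest.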

Assay: Novel Modifiers of Survival Motor Neuron (SMN) Protein: Gene Identification via Genome-wide siRNA Screen;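 also: luminescence tracks full-length SMN protein made from the SMN2 reporter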
Conditions: HEK293T SMN2-luciferase reporter, siRNA knockdown, 72 h; actives lie on both sides
Outline: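 siRNA screen, 10418 genes ×3 siRNAs; 1 pmol/well, lipid reverse transfection into HEK293T SMN2-luc reporter line. 72 h, 37 °C, 5% CO2; ONE-Glo readout. Data: neg-ctrl normalized, log10, MAD; hit = MAD >1.0 or < -1.0.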

Sequence	median seed-adjusted z-score
GCAGUUGAAUUAUCACAGUTT against UQCRFS1	-1.28 (active)
GAGUCAUAGUUGCAGCUGATT against PSMB5	-1.37 (active)
GGGUCAUCUAUAUCCGCAATT against GPR132	0 (inactive)
GUGUGAGGGUUGAACUCAATT against EGLN1	2.05 (active)
CAAUUCUUGUCAUUUGAAATT against SLC25A19	-0.104 (inactive)
CCUCAUGACUUCGCAAAUATT against COPB1	-0.839 (inactive)
CCUACAAUGUGGUGCAUAUTT against DYRK4	-0.824 (inactive)
AGAGCACCAGAAGACACAATT against GJC3	-0.137 (inactive)
CUAGUUUAAUAAAGAUUCATT against APOE	0.0321 (inactive)
CUAAGAGACUAAAUGCAAATT against SUCLG2	-0.619 (inactive)
CAAGAGUCUCUUUAAGGAATT against ACTL8	0 (inactive)
GCCUCACCUCAAUUGCAAATT against ANP32D	-0.714 (inactive)
GCUUCUACCUUUACACGGATT against PDE1A	0 (inactive)
GGACUUUAUUCGGAAGCUUTT against DAPK2	0.268 (inactive)
GAAUCACCAUUUAAGUGCATT against PDE1C	0.157 (inactive)
ACAUAGUAAAGACUUUCUATT against PIGA	-0.0514 (inactive)
UCAUGUGCCUGGAAAUUAATT against AIRE	0.308 (inactive)
GACCAUGAAUUUCAUUGUATT against MYLK3	0.316 (inactive)
GCAGUAUCGAGCUUCCGAATT against ACAD10	-0.269 (inactive)
GGAGGUUUGUAGAAUAUGUTT against XYLT1	-0.274 (inactive)
GGUAAUGACUCCACAGGGATT against SNRPN	-0.571 (inactive)
GGGCUGCAAGUGGAAUUCATT against NR1H3	0.426 (inactive)
GGCAUGACCUCAUCACAGUTT against RNASE7	1.07 (active)
CAAUAGUCCUGAGACCGAATT against MYST3	-0.49 (inactive)
GCAAGAUCCCAAAUCAGCATT against ADAT1	0.404 (inactive)
CAGCCGCUCUCGUCAAUGUTT against GGTLC2	-0.288 (inactive)
GCCAGAGUCCUGAUGCACATT against GPR31	-0.0381 (inactive)
CUCUAACCGUGGUUCCAGATT against SUPT16H	1.2 (active)
CGCUUAAGCCUUCCAACAATT against POLR2A	-3.81 (active)
CCACGUCUAAAGUCCGAAATT against KIF3C	0.0126 (inactive)
